The values below come from PubChem BioAssay AID493220 (National Center for Advancing Translational Sciences (NCATS), 2011).

The structures appear in SMILES notation. Results filed as inconclusive are left out. Activity calls are given as the source filed them. The call rests on the fitted dose curve.

Polyunsaturated fatty acid lipoxygenase ALOX15 (Homo sapiens), sequence (P16050 whole entry, looked up): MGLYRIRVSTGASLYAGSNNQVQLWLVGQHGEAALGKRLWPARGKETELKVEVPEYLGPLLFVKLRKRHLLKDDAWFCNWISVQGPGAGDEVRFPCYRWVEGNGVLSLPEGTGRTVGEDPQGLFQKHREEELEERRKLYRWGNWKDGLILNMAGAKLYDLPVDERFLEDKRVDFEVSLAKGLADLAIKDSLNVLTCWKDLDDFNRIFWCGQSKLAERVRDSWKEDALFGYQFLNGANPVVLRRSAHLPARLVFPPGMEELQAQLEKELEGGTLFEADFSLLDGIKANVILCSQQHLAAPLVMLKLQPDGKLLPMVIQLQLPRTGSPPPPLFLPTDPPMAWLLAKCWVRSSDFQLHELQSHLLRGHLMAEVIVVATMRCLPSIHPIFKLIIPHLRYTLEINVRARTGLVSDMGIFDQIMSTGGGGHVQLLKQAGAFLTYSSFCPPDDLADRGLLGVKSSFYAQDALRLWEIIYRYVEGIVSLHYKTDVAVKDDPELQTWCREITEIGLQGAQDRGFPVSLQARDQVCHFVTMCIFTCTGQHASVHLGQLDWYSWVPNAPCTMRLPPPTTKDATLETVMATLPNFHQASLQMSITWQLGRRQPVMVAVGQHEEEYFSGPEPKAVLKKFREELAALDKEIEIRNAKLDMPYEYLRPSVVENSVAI

The experiment has as its target Polyunsaturated fatty acid lipoxygenase ALOX15 (Homo sapiens) (UniProt P16050). Briefly: Inhibitors of 12-hLO (12-human lipoxygenase): 15hLO-1 Cuvette-Based Inhibition Counterscreen Assay for 12hLO Followup Compounds. The conditions noted are these: purified 15hLO-1, UV 234 nm product formation. The procedure:
Human lipoxygenase 15hLO-1 is a member of the closely related lipoxygenase family of enzymes which catalyze the site-specific oxidation of arachidonic acid to various hormone precursor molecules and as such is a candidate for drug development in a variety of disease areas, such as cancer and inflammation. The enzyme activity of 15hLO-1 was determined by a direct measurement of product formation by monitoring the absorbance at 234 nm in a 2 mL cuvette. IC50 values of inhibitors were obtained by measuring the enzymatic rate at a variety of concentrations (Carroll et al, Segraves et al). A purified preparation of human 15hLO-1 was supplied by Professor Ted Holman, University of California, Santa Cruz. This assay was run against 12hLO followup compounds with the goal of identifying selective 12hLO inhibitors. Assay Provider: Holman, T.R., University of California, Santa Cruz Screening Center PI: Austin, Christopher P. Screening Center: NIH Chemical Genomics Center
For control experiments, 2 mL of substrate buffer (10 uM arachidonic acid / 25 mM HEPES / 0.01% (v/v) Triton X-100, pH 8.0) was aliquoted in a cuvette with a magnetic stir bar. After equilibrium was ensured, an aliquot of inhibitor solvent was added (DMSO), and equilibrium was once again assured. The reaction was started by adding enzyme to the cuvette and the reaction was followed until completed. The inhibition experiments were performed as above, except the actual inhibitory compound was added instead of vehicle. To achieve an IC50, typically 5 concentrations of the inhibitor were studied. If the inhibitor concentration was constant, then five different reaction volumes were used. Step \ Parameter \ Value \ Description 1; UV-Vis; 234 nm; Equilibration 2; Reagent; 2 mL; Substrate buffer 3; UV-Vis; 234 nm; Equilibration 4; Reagent; varies; Compound 5; UV-Vis; 234 nm; Equilibration 6; Reagent; 50-200 nM; Enzyme 12-hLO 7; UV-Vis; 234 nm; Enzymatic reaction Step \ Notes 1; Blank cuvette to air. 2; 10 uM AA, 25 mM HEPES, 0.01% Triton X-100, pH 8. 3; No change in absorbance ensured. 4; Compound vehicle or compound in various concentrations depending on potency. 5; No change in absorbance ensured. 6; Enzyme concentration to achieve reaction rate between 0.02 and 0.04 AU/s. 7; Enzymatic reaction visualized until completion.
A general note: A counterscreen serves to expose hits that act by an unwanted route or on another target.
Turning to `Cc1ccc(NC(=O)Nc2cccs2)c(Cl)c1`, the Potency was 58.8 µM (active).

For `CN(C)c1nccc(N(Cc2ccccc2)Cc2ccccc2)c1C#N`, the Potency was 17.7 µM (active).

As for `Cc1ccc(C(=O)Nc2nnc(-c3ccco3)o2)cc1`, the result was inactive.

For `Cc1oc2c(O)c(O)ccc2c(=O)c1-c1cnn(-c2ccccc2)c1`, the Potency was 18.9 µM (active).

For `COc1ccc(NC2=NCC(Cc3ccc(Br)cc3)S2)cc1` (stereo not given), the Potency was 8.89 µM (active).

As to `Cc1ccc(S(=O)(=O)Nc2nc(C)c(NC(=O)Nc3ccc(Cl)cc3Cl)s2)cc1`, the molecule was classed as inactive.

On to `Oc1ccc(-c2nc(-c3ccc(O)c(O)c3)cs2)cc1`, for which the Potency was 0.61 µM (active).

For `Oc1ccccc1-c1cc(-c2cccc(F)c2)n[nH]1`, the Potency was 4.81 µM (active).

In the case of `COc1ccc(C(=O)Nc2cc(C(=O)c3ccccc3)c(C)oc2=O)cc1`, the outcome was inactive.

Consider `Oc1ccc(Cl)cc1-c1cc(-c2ccco2)[nH]n1`, for which the Potency was 2.03 µM (active).

With `Oc1ccccc1-c1cc(-c2ccc3c(c2)OCCO3)n[nH]1`, the Potency is 2.55 µM (active).

With `CSc1ccc(S(=O)(=O)Nc2ccc(S(=O)(=O)Nc3ccc(C)cc3)cc2)cc1`, the Potency is 45 µM (active).

In the case of `COc1ccc(Cc2nc(C(=O)Nc3ccc(OC)cc3)cs2)cc1`, the Potency is 8.84 µM (active).

Turning to `Oc1ccc(CN2CCCc3ccccc32)c2cccnc12`, the Potency is 81.3 µM (active).

Consider `COc1ccc(-c2[nH]ncc2-c2ccc(Cl)cc2)c(O)c1`, for which the Potency was 6.81 µM (active).
